Assay results: the supplement of paper PMC6279402
Where a name gives a salt, the structure may show the parent alone. ± gives the standard deviation of the averaged measurements.

tested on: A549; assay: relative viability (normalised to negative control = 1, bortezomib = 0) (fraction); higher = less cytotoxic; conditions: inflammatory serum-free RHB-A with cytokines + LPS; 5 d + 24 h CellTiter-Blue; compound 30 nM; GSK126 pretreatment: none (vehicle)

SMILES | relative viability
Cc1ccc(C(=O)Nc2cccc(C(F)(F)F)c2)cc1Nc1nc(-c2cccnc2)nc2c1cnn2C | 0.959 ± 0.17
O=c1ncn2nc(Sc3ccc(F)cc3F)ccc2c1-c1c(Cl)cccc1Cl | 0.867 ± 0.11
C=CC(=O)Nc1cc2c(Nc3ccc(F)c(Cl)c3)ncnc2cc1OCCCN1CCOCC1 [CI-1033(Canertinib)] | 0.595 ± 0.017
Cc1ccc(NC(=O)c2ccc(CN3CCN(C)CC3)cc2)cc1Nc1nccc(-c2cccnc2)n1 | 0.867 ± 0.096
Cc1cc(Nc2cc(N3CCN(C)CC3)nc(/C=C/c3ccccc3)n2)n[nH]1 | 0.929 ± 0.11
NC(N)=NC(N)=NCCc1ccccc1 [Phenformin hydrochloride] | 0.864 ± 0.068
CCS(=O)(=O)c1cccc(-c2cc(C(=O)NC3CCN(C)CC3)c(C)c3[nH]c4ncc(C)cc4c23)c1 | 0.72 ± 0.058
COc1cc2ncnc(Nc3cccc(Br)c3)c2cc1OC | 0.976 ± 0.048
Cc1ncc(-c2ccnc(Nc3ccc(S(C)(=O)=O)cc3)n2)n1C(C)C | 0.854 ± 0.011
CC(=O)O[C@H]1C(=O)[C@@]2(C)[C@H]([C@H](OC(=O)c3ccccc3)[C@]3(O)C[C@H](OC(=O)[C@H](O)[C@@H](NC(=O)c4ccccc4)c4ccccc4)C(C)=C1C3(C)C)[C@]1(OC(C)=O)CO[C@@H]1C[C@@H]2O [Paclitaxel; Taxol] | 0.242 ± 0.009
CC(=O)O[C@@]12CO[C@@H]1C[C@H](O)[C@@]1(C)C(=O)[C@H](O)C3=C(C)[C@@H](OC(=O)[C@H](O)[C@@H](NC(=O)OC(C)(C)C)c4ccccc4)C[C@@](O)([C@@H](OC(=O)c4ccccc4)[C@H]21)C3(C)C [Docetaxel] | 0.349 ± 0.015
